Results on four compounds are retold here after PubChem BioAssay.

Inconclusive results are not listed. The source made the active and inactive calls.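 Rule for the calls, unless noted: active = normalized viability below 100% at a tested concentration; inactive = the rest.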

Assay [1] in a line: growth inhibition of DIPG glioma cells, dose response, cell-based, SU-DIPG-XVII, MIPE5.0, CellTiter-Glo, qHTS (AID 1347060; cut-off not given, nearly all actives have AC50 up to about 26 µM;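 for AC50: cells exposed to compound for 48 hours before viability readout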). The conditions noted are these: SU-DIPG-XVII viability, CellTiter-Glo ATP luminescence.
Assay [2] in a line: growth inhibition of DIPG glioma cells, dose response, cell-based, SU-DIPG-IV, MIPE4.0, CellTiter-Glo, qHTS (AID 1347063; cut-off not given, nearly all actives have AC50 up to about 30 µM;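 note: compound exposure lasted 48 hours before the viability readout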). The conditions noted are these: SU-DIPG-IV viability, CellTiter-Glo ATP luminescence. (Cellular ATP, detected with luciferase, serves as a proxy for viable cell number.)
The nature of assay [3]: growth inhibition of DIPG glioma cells, dose response, cell-based, SU-DIPG-XIII, MIPE5.0, CellTiter-Glo, qHTS (AID 1347064; cut-off not given, nearly all actives have AC50 up to about 23 µM;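 for AC50: cells exposed to compound for 48 hours before the viability read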). The conditions noted are these: SU-DIPG-XIII viability, CellTiter-Glo ATP luminescence.
Assay [4] in a line: viability loss in pontine glioma line – cell-based, SU-DIPG-XXV, MIPE5.0, CellTiter-Glo, qHTS, dose response (AID 1347065; cut-off not given, nearly all actives have AC50 up to about 26 µM;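 note: cells exposed to compound for 48 hours before ATP readout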). The conditions noted are these: CellTiter-Glo ATP luminescence.
Assay [5] can be described thus: SU-DIPG-VI glioma cell viability, MIPE4.0 library, CellTiter-Glo luminescence, qHTS (AID 1347066; cut-off not given, nearly all actives have AC50 up to about 30 µM;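 note: cells exposed to compound for 48 hours before readout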). The conditions noted are these: CellTiter-Glo ATP luminescence.
Assay [6] is described as follows: JHH-DIPG-1 glioma cell viability, MIPE5.0 library, CellTiter-Glo luminescence, qHTS (AID 1347067; cut-off not given, nearly all actives have AC50 up to about 26 µM;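 note: cells exposed to compound for 48 hours before readout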). The conditions noted are these: JHH-DIPG-1 glioma viability, CellTiter-Glo ATP luminescence.
The nature of assay [7]: SU-DIPG-XXV glioma cell viability, MIPE5.0 library, qHTS (AID 1347068; cut-off not given, nearly all actives have IC50 up to about 30 µM;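 for IC50: cells exposed to compound for 48 hours before viability readout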). In general terms: Quantitative high-throughput screening tests each substance at several concentrations.
The nature of assay [8]: sensitizers of A549 cells to miR-34 induction, primary screen, imaging, A549 dox-inducible miR-34, nuclei and caspase counts (AID 1347080;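 active = compounds whose cell count with miR-34 switched on is under 0.7 times the count with it off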). Conditions: A549 miR-34 inducible, Hoechst nuclei count, 48 h.
The nature of assay [9]: modifiers of HSF1 nuclear foci, imaging, Selleck Cancer Library (AID 1347162; in the data active = plate-normalised HSF1 focus index below about 0.46). Conditions: human cells, at 10 µM; SSMD: measured here: HSF1 foci SSMD mean; cell count: measured here: cell number; plate-normalised HSF1 focus index: stronger effect = lower value.
Assay [10] is described as follows: survival rescue of mitochondrial mutant cells in low glucose, primary screen, MELAS cybrids, Rieske KO mouse fibroblasts, CellTiter-Glo (AID 1508586;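 active = mean z-score across replicates of 1.96 or higher in either the MELAS or the Rieske mutant cell line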;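 note: z relative to plate mean and SD of compound and empty wells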).
Assay [11] can be described thus: ovarian cancer cell viability with rucaparib, profiling panel, oncology-focused library, rucaparib conditional (AID 1508598). The conditions noted are these: patient-derived ovarian cancer cells, CellTiter-Glo viability, 144 h, stronger effect = lower value.

A word on the AC50: it is the concentration at which the activity in the assay is half-maximal. The term IC50 denotes the midpoint of a concentration-inhibition curve. As usually defined, the viability is a read-out of living cells in per cent, often relative to untreated cells.

On to `CNC(=O)c1cccc(-c2ccc3c(N4CCOC[C@@H]4C)nc(N4CCOC[C@@H]4C)nc3n2)c1`, for which the AC50 is 1.32 µM (active) in assay [1], 0.0209 µM (active) in assay [2], 0.118 µM (active) in [3] and 0.372 µM (active) in [4].
As for `O=C(Nc1ccccc1-c1cn2c(CN3CCNCC3)csc2n1)c1cnc2ccccc2n1`, the AC50 in assay [1] is 9.34 µM (active); in [2], 8.33 µM (active); in assay [3] it was 2.09 µM (active); in [4], 3.32 µM (active); in [5], 10.5 µM (active); in assay [6], 3.72 µM (active). Besides, the IC50 in assay [7] was 10.5 µM (active). Besides, the fold change in assay [8] (stronger effect = lower value, cell number ratio, induced over uninduced) is 0.907 (inactive); in assay [8] (measured here: relative caspase fold change +Dox/-Dox) it was 0.998. Also, the cell count was found to be 6250 in assay [8] (measured here: total cells with miR-34 induction, stronger effect = lower value); 6890 in assay [8] (measured here: total cells without miR-34 induction); 6160 in assay [9]. For the same compound, the SSMD in assay [9] is -4.31. Besides, the plate-normalised HSF1 focus index in assay [9] was 0.795 (inactive). Besides, the z-score was -0.642 (inactive) in assay [10] (MELAS cybrid survival, CellTiter-Glo 48 h, stronger effect = higher value) and 0.327 in [10] (Rieske KO mouse fibroblast survival, CellTiter-Glo 72 h). In addition, the viability in [11] (at 0.000305 µM, OCI-C5x cells, with rucaparib 10 µM, 100% = cells with rucaparib alone) is 102% (inactive); in [11] (at 0.000305 µM, OCI-C5x cells, without rucaparib) it was 114% (inactive); in assay [11] (at 0.000305 µM, OCI-P5x cells, with rucaparib 20 µM, 100% = cells with rucaparib alone) it was 123% (inactive); in assay [11] (at 0.000305 µM, OCI-P5x cells, without rucaparib), 115% (inactive); in [11] (at 0.00122 µM, OCI-C5x cells, with rucaparib 10 µM, 100% = cells with rucaparib alone), 101% (inactive); in [11] (at 0.00122 µM, OCI-C5x cells, without rucaparib), 106% (inactive). The viability in assay [11] (at 0.00122 µM, OCI-P5x cells, with rucaparib 20 µM, 100% = cells with rucaparib alone) was 117% (inactive); in [11] (at 0.00122 µM, OCI-P5x cells, without rucaparib), 116% (inactive); in assay [11] (at 0.00488 µM, OCI-C5x cells, with rucaparib 10 µM, 100% = cells with rucaparib alone) it was 106% (inactive); in assay [11] (at 0.00488 µM, OCI-C5x cells, without rucaparib), 110% (inactive); in assay [11] (at 0.00488 µM, OCI-P5x cells, with rucaparib 20 µM, 100% = cells with rucaparib alone), 111% (inactive); in assay [11] (at 0.00488 µM, OCI-P5x cells, without rucaparib), 114% (inactive). The viability in assay [11] (at 0.0195 µM, OCI-C5x cells, with rucaparib 10 µM, 100% = cells with rucaparib alone) was 113% (inactive); in assay [11] (at 0.0195 µM, OCI-C5x cells, without rucaparib), 116% (inactive); in assay [11] (at 0.0195 µM, OCI-P5x cells, with rucaparib 20 µM, 100% = cells with rucaparib alone), 111% (inactive); in [11] (at 0.0195 µM, OCI-P5x cells, without rucaparib), 114% (inactive); in [11] (at 0.0781 µM, OCI-C5x cells, with rucaparib 10 µM, 100% = cells with rucaparib alone) it was 113% (inactive); in assay [11] (at 0.0781 µM, OCI-C5x cells, without rucaparib), 110% (inactive). Besides, the viability in [11] (at 0.0781 µM, OCI-P5x cells, with rucaparib 20 µM, 100% = cells with rucaparib alone) was 110% (inactive); in assay [11] (at 0.0781 µM, OCI-P5x cells, without rucaparib), 110% (inactive); in assay [11] (at 0.313 µM, OCI-C5x cells, with rucaparib 10 µM, 100% = cells with rucaparib alone) it was 110% (inactive); in assay [11] (at 0.313 µM, OCI-C5x cells, without rucaparib), 108% (inactive); in [11] (at 0.313 µM, OCI-P5x cells, with rucaparib 20 µM, 100% = cells with rucaparib alone), 113% (inactive); in [11] (at 0.313 µM, OCI-P5x cells, without rucaparib), 107% (inactive). The viability in [11] (at 1.25 µM, OCI-C5x cells, with rucaparib 10 µM, 100% = cells with rucaparib alone) was 131% (inactive); in assay [11] (at 1.25 µM, OCI-C5x cells, without rucaparib), 120% (inactive); in assay [11] (at 1.25 µM, OCI-P5x cells, with rucaparib 20 µM, 100% = cells with rucaparib alone), 68.8% (active); in assay [11] (at 1.25 µM, OCI-P5x cells, without rucaparib), 89.6% (active); in assay [11] (at 5 µM, OCI-C5x cells, with rucaparib 10 µM, 100% = cells with rucaparib alone), 1.3% (active); in [11] (at 5 µM, OCI-C5x cells, without rucaparib), 1.45% (active). Besides, the viability was 0.727% (active) in [11] (at 5 µM, OCI-P5x cells, with rucaparib 20 µM, 100% = cells with rucaparib alone) and 0.751% (active) in [11] (at 5 µM, OCI-P5x cells, without rucaparib).
Regarding `CC(C)CNc1ccnc(NCc2csc(-c3ccccc3)n2)n1`, the AC50 in assay [1] is 16.6 µM (active); in [2] it was 16.6 µM (active); in assay [3], 14.8 µM (active); in [4] it was 16.6 µM (active); in [5], 20.9 µM (active); in assay [6], 20.9 µM (active).
With `CC(C)C[C@@H](N)[C@H](O)C(=O)N[C@H](C(=O)N[C@H](C(=O)N[C@@H](CC(=O)O)C(=O)O)C(C)C)C(C)C`, the result in assay [1], in assay [2], in assay [3], in [4], in assay [5] and in assay [6] was inactive. Moreover, the compound was called inactive in assay [7].
